# Shiga toxin inh: Shiga toxin inhibition. Vero cells, Shiga toxin protein synthesis inhibition reporter. inhibition, % at 38.7 µM. hit rate 9.2% among 290,000. AID 2315; in the data active = inhibition mostly above about 28%, no sharp cut-off; inactive = mostly below about 43%; note: 0% is about no effect
# Pf growth 96h: inhibits malaria parasite growth, 96 h. P. falciparum luciferase reporter growth, 96 h. AID 504834. hit rate 6.9% among 320,000. Potency, µM (titrated, usually from 28.7 µM), for the others: at the highest dose activity change, negative = inhibition, actives largely listed as inhibitors; note: potency is the fitted concentration of half-maximal effect; % is set by controls: 0 for no effect and ±100 for the full control effect
#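 P. falciparum expressing integrated firefly luciferase grown in erythrocytes (2% hematocrit, 0.05% parasitemia final) with compounds for 96 hours at 37 C, 5% CO2. Growth inhibition read as loss of luminescence after adding luciferase detection reagent.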
# Sm TGR block: blocks Schistosoma mansoni thioredoxin glutathione reductase; Q962Y6; purified TGR, DTNB reduction, TNB absorbance 405 nm; Potency, µM (doses to about 114 µM), without a hit: at the highest dose activity change, negative = inhibition, usual class: inhibitors; hit rate 3% among 360,000; note: potency is the fitted concentration of half-maximal effect; % is set by controls: 0 for no effect and ±100 for the full control effect; nearly all actives have a fitted effect of over 60% in size
#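 First, TGR (20 nM dispensed) and NADPH were mixed with compound. Second, a 15 min room-temperature incubation followed. Third, further NADPH and then DTNB were added to start the reaction. Finally, TNB absorbance was monitored kinetically.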
# Cycloheximide cs: affects cycloheximide protein synthesis inhibition readout, counter-screen; cell reporter, cycloheximide protein synthesis inhibition counterscreen; max response, %; hit rate 12% among 300,000; in the data active = max response mostly above about 13%, no sharp cut-off; inactive = mostly below about 14%; note: read at 38.3 µM for the half of the compounds with a filed dose; 0% is about no effect
# NS1 function inh: blocks influenza NS1 protein function | Potency, µM (highest dose often 46.1 µM), for inactives: at the highest dose activity, positive = more growth | hit rate 0.4% among 270,000; calls by dose curve; note: potency is the fitted concentration of half-maximal effect; actives are rising curves; nearly all actives have a fitted effect of over 50% in size
#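 OD600 was taken as the measure of yeast growth restored by compound in an NS1-expressing S. cerevisiae strain. Cells had been washed out of glucose medium and diluted 1:100 into galactose -URA medium, pH 6.0.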
# Pf growth 48h: inhibits P. falciparum growth in the first generation, 48 h. P. falciparum luciferase growth in erythrocytes, 48 h. Potency, µM (highest dose often 28.7 µM), inactives show top-dose activity change, negative = inhibition, usual class: inhibitors. hit rate 5.9% among 310,000; note: potency is the fitted concentration of half-maximal effect; % is set by controls: 0 for no effect and ±100 for the full control effect
#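 Parasite viability was followed by luminescence of a genomically integrated firefly luciferase. Cultures held 0.1% parasitemia at 2% hematocrit (final), incubated under 5% CO2 at 37 C.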
# * = called active by the depositor; i = inactive; ? = inconclusive; . = not tested or not shown; [ ] = remark or other dose. An excerpt weighted towards active compounds, which were near 21% of everything screened. Unless noted, calls come from the whole dose curve; as a rule, active = well fitted curve in the direction sought with a large enough effect; inconclusive = small, poorly fitted or top-dose-only effect, or another doubt; inactive = no such curve, though single readings can be large; an effect the other way counts as inactive or inconclusive.
SMILES,Shiga toxin inh,Pf growth 96h,Sm TGR block,Cycloheximide cs,NS1 function inh,Pf growth 48h
CC1Oc2ccccc2N(CC(=O)NCCCN2CCOCC2)C1=O (stereo not drawn),-6,21%,3%,-3,?,34%
COc1cc(COCC(O)CN2CCN(Cc3ccccc3)CC2)cc(OC)c1OC (stereo not drawn),-16,-82%,7%,-13,.,-16%
CNc1ccc(Cl)cc1C(N)=O,2,42%,-13%,-2,4%,38%
Cc1ccsc1C(=O)Nc1cc(C(C)(C)C)nn1-c1ccccc1,-27,.,-6%,-2,-9%,?
O=c1[nH]c(C2CCCN(S(=O)(=O)c3ccccc3Cl)C2)nc2c1nnn2Cc1ccc2c(c1)OCCO2 (stereo not drawn),-11,13µM*,8%,-2,9%,?
Nc1c(C(=O)CSc2nnc(N3CCOCC3)n2-c2cccc(F)c2)c(=O)[nH]c(=O)n1C1CC1,.,?,-10%,.,.,?
Cc1ccc(S(=O)(=O)c2cnc(SCC(=O)Nc3cc(C)cc(C)c3)nc2N)cc1,.,.,-10%,.,.,.
CCC(=O)N1CCc2cc(S(=O)(=O)CCC(=O)O)ccc21,-12,7.4µM*,8%,-4,6%,14%
CCCn1c(CCC(=O)O)nc2cc(S(N)(=O)=O)ccc21,-5,56%,-13%,-3,-1%,9%
CN(CCC1CCOCC1)C(=O)C1CCC(=O)N(CCc2ccc(Cl)cc2)C1 (stereo not drawn),-4,44%,-1%,-2,-8%,4%
O=c1[nH]c(CN2CCN(c3ccccn3)CC2)nc2c(Br)cc(Br)cc12,1,7%,-2%,-4,-1%,-7%
CCc1nn(CC(=O)NCCc2ccc(SC)cc2)c(=O)c2cc3sccc3n12,.,.,-11%,.,.,.
CCCS(=O)(=O)c1ncc(Cl)c(C(=O)N(Cc2ccccc2)Cc2ccco2)n1,-11,.,5µM*,-15,.,.
CCN(CC)S(=O)(=O)c1ccc2c(c1)N(CC(=O)NCCc1ccccc1)C(=O)CO2,.,.,1%,.,.,.
Cc1cc(C(=O)CN2C(=O)C(=O)N(Cc3ccco3)C2=O)c(C)n1CCc1ccc(F)cc1,.,-2%,-12%,.,.,-28%
COC1=C(Nc2ccc(O)cc2)C(=O)c2ccccc2C1=O,77*,12µM*,?,28*,-14%,?
N#C/C(=C/c1cccs1)c1nc2ccccc2[nH]1,64*,?,17%,65*,-20%,?
O=C(OCc1nc2ccccc2c(=O)[nH]1)c1cccs1,44,6%,8%[11.4 µM],19*,-51%,.
COc1ccc(OC)c(NC(=O)C(Cc2ccccc2)NS(=O)(=O)c2ccc3c(c2)CCC(=O)N3)c1 (stereo not drawn),.,.,11%,.,.,.
CC(C)c1ccccc1NC(=O)c1ccccc1NC(=O)C1CCCCC1,3,187%,-4%,1,-7%,12µM*
CCn1c(NC(=S)Nc2ccccc2)nc2ccccc21,53*,3.3µM*,-34%,29*,-16%,?
CC(C)(C#CC(=O)O)OOC(c1ccccc1)(c1ccccc1)c1ccccc1,-5,8.3µM*,3%,-3,8%,12µM*
CN(CCOc1ccc(Cl)cc1)C(=O)c1cc(S(=O)(=O)N2CCOCC2)ccc1N1CCCC1,.,?,-2%,.,.,?
CC1CCCCN1C(=O)NC1CC(=O)N(c2ccc3c(c2)OCCO3)C1 (stereo not drawn),.,14%,1%,.,.,?
COc1cccc(-c2cc3c(-n4cccc4)ncnc3o2)c1,43*,-1%,8%,12,7%,50%
SMILES,Shiga toxin inh,Pf growth 96h,Sm TGR block,Cycloheximide cs,NS1 function inh,Pf growth 48h
Cc1sc2nc(CSC(C)C(=O)Nc3cc(S(C)(=O)=O)ccc3Cl)[nH]c(=O)c2c1C (stereo not drawn),.,?,?,.,.,2%
O=C(/C=C/c1ccc(-c2cccc([N+](=O)[O-])c2)o1)N1CCOCC1,146*,55%,40µM*,31*,-8%,97%
O=C(NCc1cccnc1)C1CCCN(S(=O)(=O)c2ccc(Cl)cc2)C1 (stereo not drawn),11,-31%,-15%,36*,-11%,-2%
Cc1nn(Cc2ccccc2)c(Cl)c1/C=C/C(=O)OC(C)C(=O)N1CCCC1 (stereo not drawn),2,3.7µM*,5%,5,.,1.7µM*
Cc1ccc(C)c(N(CC(=O)NCCC2=CCCCC2)S(C)(=O)=O)c1,-13,-25%,-8%,-5,2%,.
CN(C)CCCn1cnc2cc(Cl)c(Cl)cc21,.,.,.,.,-3%,.
COc1ccc(C2CC(=O)Oc3cc(C)c(Cl)cc32)cc1 (stereo not drawn),i,.,.,6,.,.
Cc1cc(C)c(-n2nnnc2SCC(=O)c2cccs2)c(C)c1,39*,-10%,-5%,24*,3%,-12%
N#CC(C(=O)c1ccccc1)=C1SCCS1,58*,8%,17%,35*,1%,22%
COc1ccc(-c2noc(-c3ccccc3NC(=O)c3cc(OC)c(OC)c(OC)c3)n2)cc1,.,.,0%,.,.,.
Cc1ccc(-n2ncc3c(NCc4cccnc4)ncnc32)cc1C,115*,60%,-1%,45*,-21%,118%
O=C(NC1CC(=O)N(c2ccc(F)cc2)C1)C(c1ccccc1)c1ccccc1 (stereo not drawn),.,.,6%,.,.,.
CCOC(=O)N1CCN(C(=O)CN2C(=O)NC(C)(c3ccc4ccccc4c3)C2=O)CC1 (stereo not drawn),.,?,-20%,.,.,12µM*
Cc1nn(CCO)c2ncc(C(=O)c3cc(Cl)ccc3O)cc12,-2,-26%,-23%,-11,2%,-5%
Cc1[nH]c2ccc(C(=O)NCCCN3CCOCC3)cc2c1C,-6,?,2%,2,24%,13%
CCOc1ccc(NC(=O)COc2ccc(C(=O)NC(C)c3ccc(S(N)(=O)=O)cc3)cc2OC)cc1 (stereo not drawn),.,?,5%,.,.,12µM*
CCCn1c(=N)c(C(=O)NC2CCCC2)cc2c(=O)n3cccc(C)c3nc21,-7,?,-11%,-2,-7%,1.9µM*
COc1ccccc1NC(=O)CN(Cc1ccco1)C(=O)c1ccc(=O)[nH]c1,-7,30%,-14%,-3,8%,25%

# High-throughput results as filed in PubChem.
